# TDP1 cell CPT = qHTS for Inhibitors of human tyrosyl-DNA phosphodiesterase 1 (TDP1): qHTS in cells in presence of CPT. Potency, µM (doses to about 46.2 µM), inactives show at the top dose activity change, negative = growth inhibition, usual class: inhibitors. chicken DT40 Tdp1-/-;hTDP1 cells + 20 nM CPT, ATP luminescence, 48 h. 420,000 tested, 12% active; further: potency means the concentration at half of the fitted maximal effect; nearly all actives have a fitted effect of over 55% in size
#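 Cell growth measured by CellTiter-Glo luminescence after a minimum 48 h, 37 C compound exposure with 20 nM CPT in Tdp1-knockout DT40 cells stably expressing hTDP1, seeded 400/well; qHTS titration format.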
# Gal4-VP16 FLuc = VP16 counterscreen qHTS for inhibitors of ROR gamma transcriptional activity | Drosophila S2 Gal4-VP16 UAS-luciferase, luminescence, 20 h | Potency, µM (top dose mostly 53.6 µM), for inactives: top-dose activity, negative = inhibition, actives largely listed as inhibitors | 310,000 tested, 3.5% active | AID 2546, 2010;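 further: Gal4-VP16 expression switched on by copper sulfate through the metallothionein promoter; potency means the concentration at half of the fitted maximal effect; nearly all actives have a fitted effect of over 50% in size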
# RORg inh = qHTS for inhibitors of ROR gamma transcriptional activity | 310,000 tested, 5.4% active | Drosophila S2 Gal4-RORgamma UAS-luciferase reporter, 20 h | Potency, µM (highest dose often 53.6 µM), for the others: top-dose activity change, negative = inhibition, actives largely listed as inhibitors | Nuclear receptor ROR-gamma (Mus musculus), P51450; further: potency means the concentration at half of the fitted maximal effect; nearly all actives have a fitted effect of over 60% in size
# Target sequence (P51450 whole entry, looked up, the tested form may be a part): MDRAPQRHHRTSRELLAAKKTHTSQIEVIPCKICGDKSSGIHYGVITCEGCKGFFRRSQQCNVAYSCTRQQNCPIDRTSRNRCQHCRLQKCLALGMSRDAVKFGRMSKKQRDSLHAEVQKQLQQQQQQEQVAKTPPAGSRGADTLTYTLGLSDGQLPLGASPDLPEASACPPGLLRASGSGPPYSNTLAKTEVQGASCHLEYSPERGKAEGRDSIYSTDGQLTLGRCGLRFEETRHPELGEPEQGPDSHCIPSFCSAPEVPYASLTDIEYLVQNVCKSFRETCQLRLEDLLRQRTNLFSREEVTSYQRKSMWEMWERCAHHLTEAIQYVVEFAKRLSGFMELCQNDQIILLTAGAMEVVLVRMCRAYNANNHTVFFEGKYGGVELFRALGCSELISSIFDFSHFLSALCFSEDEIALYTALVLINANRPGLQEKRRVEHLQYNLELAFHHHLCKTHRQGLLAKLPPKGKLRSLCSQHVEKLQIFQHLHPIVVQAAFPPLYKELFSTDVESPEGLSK
#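 Stable Schneider cell line, Gal4 DNA-binding domain fused to ROR gamma, UAS-luciferase. Cmpd 1 hr RT → CuSO4 700 uM final → 20 hr RT → luciferase reagent 10 min → luminescence.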
# TDP1 cell noCPT = qHTS for Inhibitors of human tyrosyl-DNA phosphodiesterase 1 (TDP1): qHTS in cells in absence of CPT; DT40 Tdp1-/- hTDP1 cells, no CPT, ATP luminescence, 48 h; Potency, µM (doses to about 46.2 µM), without a hit: at the top dose activity change, negative = growth inhibition, usual class: inhibitors; 420,000 tested, 15% active; AID 686978, 2013; further: potency means the concentration at half of the fitted maximal effect; nearly all actives have a fitted effect of over 55% in size
#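 Seeded 400 DT40-hTDP1 cells/well (vehicle DMSO, no 20 nM CPT); pinned compounds; ≥48 hr at 37 °C; CellTiter-Glo luminescence as viability measure.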
# IL-1B inflam inh = qHTS for Inhibitors of Inflammasome Signaling: IL-1-beta AlphaLISA Primary Screen; THP-1 LPS/ATP IL-1B secretion, AlphaLISA, 16 h; stronger effect = lower value; activity change, % at 57.5 µM; 360,000 tested, 4.7% active; AID 743279, 2014; in the data active means activity change below about -50%; inconclusive means mostly about -30% to -49%
#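 THP-1 cells pretreated 1 hr with compounds (up to 57.5 uM final), then stimulated with LPS (250 ng/mL final) plus ATP (1.25 mM final); secreted IL-1B measured by AlphaLISA after 16 hr, decreased signal indicating inhibition.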
# LDHA block = qHTS assay for inhibitors of human lactate dehydrogenase; purified LDHA, NADH/diaphorase-resazurin fluorescence; stronger effect = lower value; activity change, % (values are at about 110 or 230 µM); 480,000 tested, 0.15% active; in the data active means activity change below about -30%; inconclusive means mostly about -25% to -30%;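 further: plate controls were DMSO wells for no effect and wells without enzyme for full effect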
#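 Remaining NADH was detected by diaphorase (0.133 mg/mL) converting 37 µM resazurin to fluorescent resorufin, read at 0 and 20 minutes. The preceding 5-minute room-temperature reaction used 2 nM LDHA, 0.2 mM sodium pyruvate and 0.06 mM NADH at pH 7.4.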
# Starred values were filed as active, the others as inactive; ? = inconclusive; . = not tested or not shown; [ ] = remark or other dose. Only some compounds are listed: those with a hit (about 18% of all), similar ones and a draw of the others. Unless noted, the call rests on the fitted dose curve; in most records, active means well fitted curve in the direction sought with a large enough effect; inconclusive means small, poorly fitted or top-dose-only effect, or another doubt; inactive means no such curve, though single readings can be large; an effect the other way counts as inactive or inconclusive. Unless noted, on the % scale 0 is the no-effect control and ±100 the full control effect.
SMILES,TDP1 cell CPT,Gal4-VP16 FLuc,RORg inh,TDP1 cell noCPT,IL-1B inflam inh,LDHA block
COc1ccccc1CNC(=S)NC1CCCC1,26%,7.1µM*,5.6µM*,-10%,-4,-13
COc1cc(F)ccc1-c1csc(C(O)c2ccccc2)n1 (stereo not drawn),26µM*,.,.,?,-16,0
Cc1ccc(C2C(C#N)=C3N=C(N)c4ccccc4N3C3=C2C(=O)CCC3)cc1 (stereo not drawn),?,0%,-4%,-15%,?,4
CC1(C)CC(NC(=O)C2CCCC2)CC(C)(CNC(=O)C2CCCC2)C1 (stereo not drawn),.,.,.,.,.,4
COC1C=CC(CNC(=O)c2cc3c(=O)n4cccc(C)c4nc3n2C)(OC)O1 (stereo not drawn),16µM*,-9%[10 µM],25%,-15%,-11,3
Cc1cc(/C=C2/C(=N)N3C(=NC2=O)SN=C3S(C)(=O)=O)c(C)n1-c1ccccc1F,20%,4%,?,-20%,37,-5
NNc1nc2c(-c3ccc(F)cc3)nnn2c2ccccc12,10µM*,-13%,?,12µM*,-11,-8
CCC(C)(C)C1CCc2[nH]nc(C(=O)NCc3ccc(OC)cc3)c2C1 (stereo not drawn),23µM*,.,.,15µM*,0,-4
CCCCNc1c(-c2ccc(SC(C)CC)c(OC)c2)nc2ccc(C)cn12 (stereo not drawn),5.8µM*,.,.,6.5µM*,-93*,8
O=C(O)c1ccc(COc2ccc(F)c(Cl)c2)o1,.,.,.,.,.,-3
COCCOC(=O)c1[nH]c2c(c1C)C(=O)CC(c1ccco1)C2 (stereo not drawn),1µM*,-8%,-6%,0.73µM*,77,0
O=C(NCCc1ccccc1)C(=O)Nc1nccs1,3%,2%,-5%,8%,0,-12
COc1ccc(-c2csc(N(CC3CCCO3)C(=O)c3ccco3)n2)cc1 (stereo not drawn),21µM*,-2%,4%,21µM*,-15,-10
Cc1ccc(Cn2cc(C(=O)c3ccc4c(c3)OCO4)c(=O)c3cc(C)ccc32)cc1,?,.,.,23µM*,.,-12
Cc1ccc(Cl)cc1N1CCN(C(=O)Cn2cnc3onc(-c4ccc(F)cc4)c3c2=O)CC1,18µM*,.,.,18µM*,.,-3
CCOc1ccc2c(=O)c(Oc3ccccc3OCC)c(C)oc2c1,.,.,.,.,.,-7
N#Cc1ccc[n+](CC(=O)c2ccc(NC(=O)c3ccccc3)cc2)c1,10µM*,2%,15%,-22%,15,-2
CC(Oc1cccc(Cl)c1)c1nc(-c2ccncc2)no1 (stereo not drawn),.,.,.,.,.,6
COc1ccc(CCN=C(NS(=O)(=O)c2ccccc2)c2ccccc2)cc1OC,14%,-1%,7%,-4%,5,-7
COC(=O)c1c(N2C(=O)CC(Sc3ccccc3C(=O)O)C2=O)sc(C)c1C (stereo not drawn),?,-4%,?,?,-8,-3
CCn1c2ccccc2c2cc(CN3CCOc4ccc(C(O)c5cccnc5)cc4C3)ccc21 (stereo not drawn),?,.,.,26µM*,.,.
Cc1cc(C(=O)N/N=C/c2cccn2C)no1,10%,-2%,-43%,-12%,-8,-3
CCCCOc1ccc(NC(=O)CC(C)C)c2cccnc12,.,.,.,.,.,9
CC(=O)c1cccc(NC(=O)COc2ccc3c(C)cc(=O)oc3c2)c1,.,.,.,.,.,-21
